High-throughput results as filed in PubChem BioAssay.
Compounds with a hit are over-represented: about 3% of the library has one in this group of screens.
TRAIL sens C8 = caspase-8 TRAIL sensitization; NB7+C8 cells + TRAIL, ATPlite viability luminescence; inhibition (viability loss, TRAIL sensitization), % at 10 µM; actives 1% (n = 360,000); AID 624354;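 active = compounds causing at least 50% loss of cell viability in the single-dose screen, relative to plate controls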
SENP8 block-1 = inhibitors of human SENP8 protease; actives 0.64% (n = 360,000); recombinant SENP8, Nedd8 substrate fluorescence; AID 602440; inhibition, % at 20 µM; Q96LD8; in the data active = inhibition mostly above about 40%, no sharp cut-off; inactive = mostly below about 27%
SENP7 block = blocks the human protease SENP7 | Q9BQF6 | recombinant SENP7, Z-RLRGG-aminoluciferin luminescence, 40 min | inhibition, % at 5 µM | actives 1.5% (n = 330,000) | AID 434973;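 active = inhibition above about 50% at the single test dose, limit read from the data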
SENP6 inh = inhibitors of human SENP6 protease; AID 2599; Recombinant SENP6 catalytic domain, aminoluciferin luminescence; Q9GZR1; inhibition, % at 10 µM; actives 1.8% (n = 330,000);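 active = inhibition above about 50% at the single tested dose, limit read from the data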
Target sequence (Q9GZR1 628-1112 limits assumed): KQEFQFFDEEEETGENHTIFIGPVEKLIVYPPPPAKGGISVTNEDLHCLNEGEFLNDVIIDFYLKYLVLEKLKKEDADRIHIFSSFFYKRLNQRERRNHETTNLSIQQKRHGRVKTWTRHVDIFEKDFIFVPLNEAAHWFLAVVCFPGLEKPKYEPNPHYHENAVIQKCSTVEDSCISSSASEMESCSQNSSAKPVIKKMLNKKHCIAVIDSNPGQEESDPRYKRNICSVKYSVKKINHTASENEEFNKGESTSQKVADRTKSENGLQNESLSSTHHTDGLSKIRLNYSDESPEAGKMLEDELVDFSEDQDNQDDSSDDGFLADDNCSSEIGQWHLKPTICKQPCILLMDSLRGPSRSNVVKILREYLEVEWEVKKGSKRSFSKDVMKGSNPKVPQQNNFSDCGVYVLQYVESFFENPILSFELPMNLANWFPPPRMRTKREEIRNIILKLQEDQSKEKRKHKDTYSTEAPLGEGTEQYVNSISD
SENP8 block-2 = blocks the human protease SENP8 | purified SENP8, Z-RLRGG-aminoluciferin cleavage, luminescence | inhibition, % at 10 µM | actives 1.2% (n = 330,000); in the data active = inhibition above about 50%
PPC-1+TRAIL kill = compounds killing PPC-1 cancer cells with TRAIL present (potentiator screen, no TRAIL-free arm). PPC-1 cells + TRAIL, ATPLite viability luminescence. cell killing (% activity), % at 4 µM or 5 µM. actives 0.41% (n = 220,000). AID 1443;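 active = cell killing above 50% in the first pass at 4 µM, then a duplicate retest at 5 µM averaging 50% or more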
A number is an active result; i = inactive; nt = no result shown; ! = not confirmed by another sample.

SMILES | TRAIL sens C8 | SENP8 block-1 | SENP7 block | SENP6 inh | SENP8 block-2 | PPC-1+TRAIL kill
Nc1ncnc2c1ncn2C1C=C(CO)C(O)C1O (stereo unspecified) | i | i | nt | nt | nt | nt
COc1ccc(-c2csc(NC(=O)C3CCN(c4ncnc5sc(C)c(C)c45)CC3)n2)cc1OC | 69 | i | i | i | i | nt
O=C(OCc1cc(=O)oc2cc(O)ccc12)c1cc(S(=O)(=O)N2CCOCC2)ccc1F | 68 | i | i | i | i | nt
C[C@H](NC(=O)c1[nH]cnc1C(=O)Nc1ccc(CNC(=O)OC(C)(C)C)cc1)C(=O)OCc1ccccc1 | 75 | i | i | i | i | i
Cc1nc(Nc2ccc3c(c2)OCCO3)c2oc3ccccc3c2n1 | i | i | i | i | i | i
COc1ccc(-c2nn(-c3ccccc3)cc2/C=N/N=C(N)N)cc1OC | i | i | i | i | i | 55
O=C(O)c1cccc(NC(=S)NC(=O)c2ccc3ccccc3c2)c1 | i | i | 71 | 93 | 87 | nt
CSc1ccc(/C=N/Nc2cccc(C(=O)O)c2)cc1 | i | i | nt | nt | nt | i
N#C/C(C(N)=O)=c1/ccc2c(c1)N1C3=C(CCCC3)CC3CCCCC31N=2 (stereo unspecified) | nt | nt | i | i | i | i
Cc1cccc(CC(=O)Nc2cc(C)c3c(=O)oc4ccccc4c3n2)c1 | 52.1 | i | i | i | i | i
O=C(Nc1ccccc1)Nc1ccc(-n2ccc(C(F)(F)F)n2)cc1 | i | i | 58 | 71 | 57 | i
CCOC(=O)c1sc2nc3c(SCC(=O)O)cc(C(=O)c4ccccc4O)cn3c(=O)c2c1C | 53 | i | i | i | i | i
CCOC(=O)c1csc(NC(=O)CSc2nnnn2-c2ccc(OC)c(OC)c2)n1 | i | i | i | i | i | i
O=C(N/N=C/c1ccc[nH]1)c1ccc(O)cc1 | i | i | i | i | i | i
CCN(CC)c1ccc(/C=N/NC(=O)c2ccco2)cc1 | 51.6 | i | nt | nt | nt | i
Cc1ccc(O)c(NC(=O)c2ccc3c(c2)C(=O)N(Cc2ccco2)C3=O)c1 | i | i | i | i | i | nt
COC(=O)c1cccc(NC(=O)c2cc3ccccc3o2)c1 | 50.1 | i | i | i | i | nt
Cc1c(CCCl)c(Cl)n2c(nc3ccccc32)c1C#N | 88 | i | nt | nt | nt | nt
CC(=O)NC1=C(NC2CCS(=O)(=O)C2)C(=O)c2ccccc2C1=O (stereo unspecified) | i | 46 | i | i | i | i
C/C(=N\Nc1nc2ccccc2nc1C)c1ccccc1O | i | i | i | i | i | i
COc1ccc(Cn2c(O)c(C=Nc3ccccc3)c3ccccc3c2=O)cc1 | i | i | i | i | i | i
Cc1cc(NC(=O)/C=C/c2ccccc2Cl)n(-c2nc3ccccc3[nH]2)n1 | 74 | i | i | i | i | 58
COc1cccc2sc(N)nc12 | i | i | i | i | i | nt
Oc1ccc(N=Nc2ccc3c(c2)OCCO3)c2cccnc12 | i | 40 | i | i | i | i
CCN(CC)c1ccc(/C=C(\C#N)c2ccccn2)cc1 | 81.1 | i | 87.8 | 83.7 | 88.0 | 62.1
SMILES | TRAIL sens C8 | SENP8 block-1 | SENP7 block | SENP6 inh | SENP8 block-2 | PPC-1+TRAIL kill
Cc1cc(F)ccc1S(=O)(=O)Nc1ccccc1C(=O)NC1CCN(Cc2ccccc2)CC1 | i | i | i | i | i | nt
CC(C)(C)OC(=O)NCCCCCNC(=O)c1nc[nH]c1C(=O)NCc1ccc(CNC(=O)OC(C)(C)C)cc1 | 58 | i | i | i | i | nt
COc1ccc2cc(C(=O)N3CCC(Cc4ccccc4)CC3)[nH]c2c1 | i | i | i | i | i | nt
Cc1cccc(N2CCN(C(=S)Nc3ccc4nc(N5CCN(C)CC5)cc(C)c4c3)CC2C)c1 (stereo unspecified) | 67 | i | i | i | i | i
CCOC(=O)c1nnn(-c2ccc(OC)cc2)c1N | i | i | i | i | i | i
CCCCNC(=S)N/N=C/c1sccc1C | i | i | i | i | i | i
CC(OC(=O)c1ccc(S(=O)(=O)NCc2ccco2)cc1)C(=O)Nc1ccccc1 (stereo unspecified) | i | i | i | i | i | nt
O=C1C=C(N2CCN(c3ccccn3)CC2)C(=O)c2c(O)ccc(O)c21 | 50.3 | 76.3 | nt | nt | nt | nt
Cc1nn(-c2ccccc2)c(N)c1N=Nc1cccc(S(=O)(=O)N2CCOCC2)c1 | i | 40.7 | i | i | i | i
COc1cc(C(c2c(C)[nH][nH]c2=O)c2c(C)[nH][nH]c2=O)ccc1OC(C)C | i | i | i | i | i | i
COc1ccccc1NS(=O)(=O)c1ccc(C(=O)NCCCN2CCOCC2)cc1 | i | i | i | i | i | nt
Cc1cc(C=O)c(C)n1-c1ccc(NC2CCCC2)c([N+](=O)[O-])c1 | i | 41.9 | i | i | i | nt
CCc1noc(C)c1C(=O)Nc1nc2ccc(S(C)(=O)=O)cc2s1 | i | i | i | i | i | nt
Cc1ccc2oc(-c3ccc(C)c(NC(=O)Cc4cccs4)c3)nc2c1 | i | i | i | i | i | i
COc1nc(-c2ccccc2)ccc1-c1noc(-c2cccs2)n1 | i | i | i | i | i | nt
CCOC(=O)C1=C(C)OC(=Cc2ccc(OC)cc2)C1=O | 70 | i | nt | nt | nt | nt
COc1cccc(N=Nc2ccc3cccnc3c2O)c1 | i | i | 79 | 90 | 84 | nt
CC[C@]12c3[nH]c4cc(-c5ccco5)ccc4c3CCN1C(=O)[C@@H](CC(=O)NC(C)(C)C)C[C@@H]2C(=O)N1CCN(C(=O)c2ccco2)CC1 | i | i | i | nt | nt | nt
O=S(=O)(Nc1ccc(N=Nc2ccc(O)c3ccccc23)cc1)c1ccccc1 | i | i | i | i | i | i
CCNC(=S)N/N=C1\C(=O)c2cccc3cccc1c23 | i | 44 | i | i | i | i
CC(C)(C)OC(=O)NCc1ccc(NC(=O)c2nc[nH]c2C(=O)NCCNC(=O)c2[nH]cnc2C(=O)Nc2ccc(CNC(=O)OC(C)(C)C)cc2)cc1 | 88 | i | i | i | i | nt
Cc1ccc(C(=O)Nc2cc(C)nn2CCC#N)cc1 | i | i | i | i | i | nt
Nc1ccc(N2CCCCCC2)cc1 | nt | nt | i | 52 | i | i
CCN1CCN(Cc2ccc(NC(=O)c3cc(NC(=O)c4cnnc5ccccc45)cc(OC)c3)cc2C(F)(F)F)CC1 | 55.8! | i | i | i | i | i
Cc1cc(C)c2c(c1)/C(=C/C(=O)c1ccc(Br)s1)C(=O)N2 | 84 | i | i | i | i | i
SMILES | TRAIL sens C8 | SENP8 block-1 | SENP7 block | SENP6 inh | SENP8 block-2 | PPC-1+TRAIL kill
Cc1ccccc1-n1c(C)cc(/C=C(\C#N)C(=O)NCC2CCCO2)c1C (stereo unspecified) | i | i | i | i | i | 55
COC(=O)c1ccc2nc(C3CCCCC3)c(Cc3ccc(C)cc3)n2c1 | i | i | nt | nt | nt | nt
COc1ccc(C2CC(c3cccs3)=NN2C(=O)CCl)cc1OC (stereo unspecified) | 95.6 | i | i | i | i | nt
O=C(NC(=S)Nc1ccc(Cl)cn1)c1cccs1 | 71.8 | i | i | i | i | i
COc1ccc(C(=O)Nc2ccc(Nc3ccccc3)cc2)cc1Br | i | i | i | i | i | nt
C=CCNc1nc(NCc2ccc(NC(C)=O)cc2)c2sc(-c3ccccc3)cc2n1 | 64 | i | nt | nt | nt | nt
COC(=O)CCC(=O)OC1(C)C(=O)C2=CN(CCCCO)C(c3ccc(OC)cc3)=CC2=C(Br)C1=O (stereo unspecified) | nt | nt | i | i | i | nt
Cc1ccc(NC(=O)COC(=O)c2c[nH]c3ccccc23)cc1C | i | i | i | i | i | nt
C/C(=N\NC(=O)c1cccc(N/N=C(\C)c2cc(O)ccc2O)c1)c1cc(O)ccc1O | 55 | i | i | i | i | i
